Experimental findings from PubChem BioAssay (NCATS) are described below.

Structures are written as SMILES. Inconclusive results are not listed. Active and inactive are the calls of the source. Calls come from the whole dose curve; as a rule, active = well fitted inhibition curve with a large enough effect; inconclusive = small, poorly fitted or top-dose-only effect; inactive = flat fitted curve, though single readings scatter.

Lysine-specific demethylase 5B (Homo sapiens), sequence (Q9UGL1 whole entry, looked up): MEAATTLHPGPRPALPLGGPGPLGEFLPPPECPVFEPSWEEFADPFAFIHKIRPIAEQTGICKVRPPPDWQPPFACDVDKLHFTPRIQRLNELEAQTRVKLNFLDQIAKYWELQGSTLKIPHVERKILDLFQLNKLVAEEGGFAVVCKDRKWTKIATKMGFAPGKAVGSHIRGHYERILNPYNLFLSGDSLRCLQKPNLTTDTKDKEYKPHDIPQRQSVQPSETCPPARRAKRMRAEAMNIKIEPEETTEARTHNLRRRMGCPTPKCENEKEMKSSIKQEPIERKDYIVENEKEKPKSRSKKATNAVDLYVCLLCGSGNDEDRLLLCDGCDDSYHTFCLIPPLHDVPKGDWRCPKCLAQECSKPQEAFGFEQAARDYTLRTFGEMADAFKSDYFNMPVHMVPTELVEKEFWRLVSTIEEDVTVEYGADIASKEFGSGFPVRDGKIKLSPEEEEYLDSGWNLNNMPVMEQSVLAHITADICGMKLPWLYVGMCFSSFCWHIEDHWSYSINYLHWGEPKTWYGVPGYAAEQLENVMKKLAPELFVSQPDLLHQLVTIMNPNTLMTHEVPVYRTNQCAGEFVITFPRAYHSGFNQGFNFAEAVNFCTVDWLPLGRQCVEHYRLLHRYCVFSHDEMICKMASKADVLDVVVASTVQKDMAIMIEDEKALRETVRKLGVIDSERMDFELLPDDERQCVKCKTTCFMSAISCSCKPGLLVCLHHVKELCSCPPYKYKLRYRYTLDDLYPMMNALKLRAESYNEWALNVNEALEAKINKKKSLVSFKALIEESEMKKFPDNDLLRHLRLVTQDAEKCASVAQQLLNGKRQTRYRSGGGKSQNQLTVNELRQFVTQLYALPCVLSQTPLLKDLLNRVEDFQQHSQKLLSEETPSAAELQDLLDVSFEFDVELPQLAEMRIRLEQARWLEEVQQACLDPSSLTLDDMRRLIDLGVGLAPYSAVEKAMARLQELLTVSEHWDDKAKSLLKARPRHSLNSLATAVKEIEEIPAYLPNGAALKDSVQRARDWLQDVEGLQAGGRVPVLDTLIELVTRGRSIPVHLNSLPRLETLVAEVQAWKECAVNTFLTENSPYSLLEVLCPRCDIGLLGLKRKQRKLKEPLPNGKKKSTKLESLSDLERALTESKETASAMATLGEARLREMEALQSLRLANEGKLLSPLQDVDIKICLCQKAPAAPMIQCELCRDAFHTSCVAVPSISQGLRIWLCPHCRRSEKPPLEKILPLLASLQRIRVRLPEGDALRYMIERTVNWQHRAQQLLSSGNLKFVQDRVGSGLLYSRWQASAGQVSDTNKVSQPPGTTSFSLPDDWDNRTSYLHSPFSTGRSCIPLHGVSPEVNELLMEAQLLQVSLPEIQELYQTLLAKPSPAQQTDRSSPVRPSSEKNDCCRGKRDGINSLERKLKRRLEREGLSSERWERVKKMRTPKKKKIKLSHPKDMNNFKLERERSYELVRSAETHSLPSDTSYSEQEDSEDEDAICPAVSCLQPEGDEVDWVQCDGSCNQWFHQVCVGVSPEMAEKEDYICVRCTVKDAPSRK

The assay addresses Lysine-specific demethylase 5B (Homo sapiens) (UniProt Q9UGL1). In words: Optimization screen for KDM5B Histone Demethylases FDH coupled qHTS against the LOPAC library (AID 1347166). Conditions: KDM5B demethylation, FDH-coupled NADH fluorescence (FDH is formaldehyde dehydrogenase); series mostly up to 57.5 µM. A digest of the protocol: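 KDM5BDeltaAP (200nM final) preincubated 10 min with compound, then 12.5uM H3K4Me3, 25uM a-ketoglutarate, ascorbate, Fe(II), NAD+ and FDH added; 50mM HEPES pH 7.5, 0.01% Tween-20. NADH fluorescence (340/450 nm) change over 30 min, room temperature.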
(In general: qHTS replaces the single test concentration by a dilution series.)
Regarding `CN1CCC(=C2c3ccccc3C=Cc3ccccc32)CC1`, the compound was classed as inactive.

`Nc1ccn([C@H]2CC[C@@H](CO)O2)c(=O)n1`: the call was inactive.

For the compound `CC(COc1ccccc1)N(CCCl)Cc1ccccc1` (stereo not drawn), the result was inactive.

With `CN1CCN2c3ccccc3Cc3ccccc3C2C1` (stereo not drawn), the call was inactive.

For `COc1ccc(C2CNC(=O)C2)cc1OC1CCCC1` (stereo not drawn), the outcome was inactive.

`CC12CC3CC(C)(C1)CC(N)(C3)C2`: the outcome was inactive.

Take `CC#C[C@]1(O)CC[C@H]2[C@@H]3CCC4=CC(=O)CCC4=C3[C@@H](c3ccc(N(C)C)cc3)C[C@@]21C`: the compound was classed as inactive.

Turning to `NS(=O)(=O)c1cc2c(cc1Cl)NCNS2(=O)=O`, the outcome was inactive.

In the case of `CC(C)Cc1ccc(C(C)C(=O)O)cc1` (stereo not drawn), the compound was classed as inactive.

For `NCCS(=O)(=O)O`, the call was inactive.

Consider `CN1C2CCC1CC(OC(=O)C(CO)c1ccccc1)C2` (stereo not drawn), for which the outcome was inactive.

With `CS(=O)(=O)Nc1ccc([N+](=O)[O-])cc1Oc1ccccc1`, the compound was called inactive.

Consider `CN(C)C(=O)C(CCN1CCC(O)(c2ccc(Cl)cc2)CC1)(c1ccccc1)c1ccccc1`, for which the outcome was inactive.

In the case of `Clc1ccc2c(c1)C(N1CCNCC1)=Nc1ccccc1O2`, the call was inactive.

With `Cn1cnc2c1c(=O)[nH]c(=O)n2C`, the compound was classed as inactive.

As to `CNCCCC12CCC(c3ccccc31)c1ccccc12`, the call was inactive.

Turning to `COc1ccccc1OCC(O)CN1CCN(CC(=O)Nc2c(C)cccc2C)CC1` (stereo not drawn), the compound was called inactive.

With `CN(C)CCOC(c1ccccc1)c1ccccc1`, the result was inactive.

Regarding `COc1ccc2c(c1)c(CC(=O)O)c(C)n2C(=O)c1ccc(Cl)cc1`, the call was inactive.

Turning to `Nc1c2c(nc3ccccc13)CCCC2`, the compound was called inactive.

With `COc1ccc(CCN(C)CCCC(C#N)(c2ccc(OC)c(OC)c2)C(C)C)cc1OC` (stereo not drawn), the result was inactive.

`Cc1cc(C(C)(C)C)c(O)c(C)c1CC1=NCCN1`: the compound was classed as inactive.

`COc1ccccc1OCCNCC(O)COc1cccc2[nH]c3ccccc3c12` (stereo not drawn): the result was inactive.

Turning to `CCC1(C)CC(=O)NC1=O` (stereo not drawn), the compound was classed as inactive.

Regarding `Clc1ccccc1C(c1ccccc1)(c1ccccc1)n1ccnc1`, the call was inactive.

In the case of `CCOC(=O)C(C)(C)Oc1ccc(Cl)cc1`, the compound was classed as inactive.

Consider `OCCN1CCN(CCCN2c3ccccc3Sc3ccc(C(F)(F)F)cc32)CC1`, for which the outcome was inactive.

As for `O=c1c(-c2ccc(O)cc2)coc2cc(O)cc(O)c12`, the outcome was inactive.
